Over roughly 140,000 sequences, “enrichment ratio after two sorts for PhoP signalling” has its median near 0; the highest 2% begin near 11. The entries come from a sample that favours the highest values as a whole.
B1: PhoQ; a variant is named by its letters at X, in order, P23837 (parent)
chain: MKKLLRLFFPLSLRVRFLLATAAVVLVLSLAYGMVALIGYSVSFDKTTFRLLRGESNLFYTLAKWENNKLHVELPENIDKQSPTMTLIYDENGQLLWAQRDVPWLMKMIQPDWLKSNGFHEIEADVNDTSLLLSGDHSIQQQLQEVREDDDDAEMTHSVAVNVYPATSRMPKLTIVVVDTIPVELKSSYMVWSWFIYVLSANLLLVIPLLWVAAWWSLRPIEALAKEVRELEEHNRELLNPATTRELTSLVRNLNRLLKSERERYDKYRTTLTDLTHSLKTPLXXLQXXLRSLRSEKMSVSDAEPVMLEQISRISQQIGYYLHRASMRGGTLLSRELHPVAPLLDNLTSALNKVYQRKGVNISLDISPEISFVGEQNDFVEVMGNVLDNACKYCLEFVEISARQTDEHLYIVVEDDGPGIPLSKREVIFDRGQRVDTLRPGQGVGLAVAREITEQYEGKIVAGESMLGGARMEVIFGRQHSAPKDE

Variants of: B1
Assay: enrichment ratio after two sorts for PhoP signalling (ratio (wild type AVST 3.29)); higher = more functional
Conditions: with PhoP (E. coli)

Variant	enrichment ratio
DQAN	≤ 0.25
THCY	1.87
NMCY	≤ 0.25
NHCY	≤ 0.25
AMCY	25.2
AHCY	12.7
VLCY	≤ 0.25
SYHH	0.299
IIEM	≤ 0.25
KTPQ	≤ 0.25
MTSW	≤ 0.25
AFCE	≤ 0.25
AFCG	11.4
AFCI	≤ 0.25
AFAG	≤ 0.25
AFMG	19.5
AFVG	4.66
SDVD	≤ 0.25
FQFY	≤ 0.25
YCFT	≤ 0.25
QDDD	≤ 0.25

Variant	enrichment ratio
NLAY	≤ 0.25
GAMS	≤ 0.25
TPSS	≤ 0.25
KCLC	≤ 0.25
MNLC	11.7
GNLC	4.14
MNLA	≤ 0.25
TNLC	13.5
MCLC	1.65
RMKH	≤ 0.25
FPFY	≤ 0.25
FYFF	≤ 0.25
FHQK	≤ 0.25
ATIH	25.3
TGIH	≤ 0.25
ADIH	≤ 0.25
YTIH	≤ 0.25
ANIH	≤ 0.25
AGIH	16.3
HART	≤ 0.25
AQSF	11.9

Variant	enrichment ratio
AISF	13.4
AQHF	≤ 0.25
AKSF	2.49
ADSF	≤ 0.25
WISF	≤ 0.25
PMKN	≤ 0.25
SCIV	1.12
AGGM	≤ 0.25
AGCK	16.1
RQKH	≤ 0.25
GGCE	≤ 0.25
TGCE	24.6
RQKI	19.2
GGCA	6.15
RGCA	≤ 0.25
AGWM	≤ 0.25
TGCA	19.8
RGCE	≤ 0.25
RQQH	≤ 0.25
GKAG	≤ 0.25
TPNE	≤ 0.25

Variant	enrichment ratio
EIDL	≤ 0.25
VTQY	≤ 0.25
KAGG	≤ 0.25
SNFF	≤ 0.25
TGCK	37.2
AGVA	1.62
AGDH	≤ 0.25
GGCK	≤ 0.25
TGCV	7.81
TGVY	2.88
AGCA	15
AGVY	18.3
AGWI	≤ 0.25
RGCK	≤ 0.25
AGCV	23.6
AGDI	≤ 0.25
IEAT	≤ 0.25
WPAK	≤ 0.25
GFQM	≤ 0.25
YNLK	≤ 0.25
DYIY	≤ 0.25

Source: a collection of fitness landscapes (doi:10.1126/science.1257360)
